The text below walks through data of PubChem BioAssay (NCI).

The panel holds about 83,000 compounds, 20% with a hit somewhere; the sample as a whole holds those more often.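 Compound tested at a single concentration for 48 hours in 96-well plates; a percent growth value below 10 was scored as active.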 A number with no mark means an inactive call. The source made the active and inactive calls.

This test relates to MDA-MB-468 breast. In words: NCI-60 one-dose screen, 48 h (100 = growth as untreated, 0 = no growth, -100 = all killed). The conditions noted are these: 10 µM unless noted.
In the case of `O=C(NCCn1ccnc1)c1ccc(-c2nc3ccc4[nH]ncc4c3c3c2CCCC3)cc1`, the growth is 10.1%. With `O=C(Cc1ccccc1)c1ccc(Cl)cc1`, the growth is 124%. `c1ccc2c(c1)Nc1ccncc1S2`: the growth is 107%. The value for `O=c1cc(-c2ccccc2)[nH]n1-c1nc2ccccc2[nH]1` was 66.2%; that for `COc1ccc2cc(-c3nc(C)c(C(C)=O)c(-c4ccc(C)cc4)n3)ccc2c1` was 74.4%; that for `O=C(O)CN1C(=O)c2cccc3cccc(c23)C1=O` was 95.7%.

With `COc1ccc(OC)c(C(=O)Nc2cccc(-c3cc(=O)c4ccccc4o3)c2)c1`, the growth was 92.9%. For `C#CCn1cnc2cnc(Nc3cccc(NC(=O)C=C)c3)nc21` the value was 55.1% [6.25 µM]. The value for `Cc1nc2sc(C(=O)Nc3cccc4ccccc34)c(N)c2cc1C(=O)c1ccccc1` was 5.45% (active). The value for `Cc1ccc(C)c2c1C(O)(C#Cc1ccccc1)c1ccccc1C2(O)C#Cc1ccccc1` (stereo not given) was 58.1%.

As to `NC[C@H](O)c1ccc(O)c(O)c1`, the growth is 111%. The value for `ON=C(C1CCCCC1)C1CCCCC1` was 105%; that for `C[C@@H](N)c1ccc(C(=O)Nc2ccnc3[nH]ccc23)cc1` was 49.2%. Take `O=C(CSc1nnc(-c2cccs2)n1-c1ccccc1)Nc1ccc(F)cc1`: the growth is 88.7%. For the compound `CCCCCCCCCCCCSC(=N)N`, the growth is -58.5% (active).

In the case of `COc1ccc(OC)c(Cn2cc3c(c2)-c2oncc2CC3)c1`, the growth was 3.48% (active). Regarding `Sc1cccc2cccnc12`, the growth was 30%. Turning to `C=C1CC[C@@H]2[C@](C)(COC(C)=O)[C@H](OC(C)=O)CC[C@@]2(C)[C@@H]1CC(Nc1ccc(S(=O)(=O)Nc2cc(C)on2)cc1)C1=CCOC1=O` (stereo not given in full), the growth is 3.23% (active). On to `CC(=O)O[C@H]1C[C@@]2(C)[C@@H](C[C@@H](O)[C@H]3[C@@]4(C)CC[C@H](N5CCCC5)[C@@H](C)[C@@H]4CC[C@@]32C)/C1=C(\CCC=C(C)C)C(=O)O`, for which the growth is 94.6%. Take `S=c1nc[nH]c2nc[nH]c12`: the growth is 6.65% [50 µM] (active). For `CNC(=O)c1cc(Oc2ccc(NC(=O)Nc3ccc(Cl)c(OC(C)C)c3)c(F)c2)ccn1` the value was 11.8%. As to `C=C(C)[C@@H]1CC[C@]2(COC3CCCCO3)CC[C@]3(C)[C@H](CC[C@@H]4[C@@]5(C)C=C(C=O)C(=O)C(C)(C)[C@@H]5CC[C@]43C)[C@@H]12` (stereo not given in full), the growth was -53.1% (active). Consider `CSc1cnc2ccccc2n1`, for which the growth was 119%. Turning to `O=Cc1cc2ccccc2nc1Oc1ccc(C(F)(F)F)cc1`, the growth was 90.7%.

With `CCCC/C=C/[C@@H]1C[C@H]1CCO`, the growth was 96.1%. For `Nc1c(C(=O)Nc2ccccc2)sc2nc3c(cc12)CN(Cc1ccccc1)CC3` the value was 76.2%. `C#Cc1cccc(NC(=O)c2ccc(Cl)cc2Cl)c1`: the growth was 102%. The value for `CC(c1ccccc1)n1ccnc1CO` (stereo not given) was 101%. As for `CCN1C(=O)N(CC)C2C1NN=C1SC(c3ccccc3)=CC(=O)N12` (stereo not given), the growth is 5.17% (active). For `Cc1cccc(NC(=O)CSc2nc3ccccc3[nH]2)c1`, the growth is 104%.

With `O=C(Nc1ccc(OCc2nnc(-c3ccccc3)o2)c(F)c1)Nc1ccc(Cl)c(C(F)(F)F)c1`, the growth is 1.01% (active). For `CSc1nc2c(c(=O)n1C)CN(Cc1ccccc1)C(=O)CN2` the value was 71.3%; for `CCOC(=O)c1c(NC(=O)CSc2n[nH]c3nc4ccccc4n23)sc(CC)c1C`, 68.6%; for `CCOC(=O)/C(C#N)=C1/NNC(=Nc2cccnc2)S1`, 95.3%.

Consider `O=[N+]([O-])c1cccc(C2c3ccccc3Oc3ccccc32)c1`, for which the growth was 95.4%. For `Cc1c2cc[nH]c(=O)c2c(C)c2c1[nH]c1cc(OCCN3CCN(C)CC3)ccc12`, the growth is -12.4% (active).

For the compound `NC(=O)c1cccc(-c2ccc(S(=O)(=O)Nc3ccc4c(c3)N(C(=O)C3CC3)CCC4)cc2)c1`, the growth is -4.85% (active).

Turning to `Cc1ccc(-n2c(-c3ccccc3)c(-c3ccccc3)c3c(SCC(=O)n4[nH]c(N)cc4=O)ncnc32)cc1`, the growth is 91.8%. For `COc1cc(-c2nc3ccc(C)cc3[nH]2)ccc1OCC(=O)N=Nc1c(O)[nH]c2ccccc12` the value was -85.9% (active). The value for `CCN(CC)CCOc1ccccc1-n1c(C)ccc1-c1ccccc1` was 85.1%.
